Screens (PubChem)
ERG-DNA inh: qHTS for Small Molecule Inhibitors of the ERG Ets/DNA interaction; 370,000 compounds, 0.028% hits; Transcriptional regulator ERG (Homo sapiens), P11308; Potency, µM (top dose mostly 76.9 µM), for the others: at the top dose FP activity, negative = inhibition, usual class: inhibitors; fluorescence polarization, His-ERG Ets domain / labelled DNA; active = well fitted inhibition curve with a large enough effect in the polarisation, with a control signal flat; inconclusive = small, poorly fitted or top-dose-only effect, or effect the other way, or a change in a side signal; inactive = no such curve, though single readings can be large or run the other way; the % refers to the polarisation;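 note: polarization taken with two DNA probes labelled with fluorescein and Texas red; % of control where 0% means no effect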
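His-tagged ERG Ets domain (1 uM in the protein solution; 300mM KCl, 50mM Tris-HCl, 1mM EDTA, 1mM DTT, pH 7.5) received compound, then a probe mix of 5 nM fluorescein-DNA and 100nM Texas-615-DNA. Fluorescence polarization was read for both dyes.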
B2AR arrestin: qHTS assay of beta-arrestin-biased ligands of beta2-adrenergic receptor; Beta-2 adrenergic receptor (Homo sapiens), P07550; beta-arrestin recruitment to beta2AR, cell-based reporter; Potency, µM (doses to about 46.1 µM), for inactives: at the top dose activation, actives largely listed as activators; 330,000 compounds, 0.02% hits; AID 492947, 2010;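 note: 0% = DMSO controls and full agonism = EC100 isoproterenol or metaproterenol; nearly all actives have a fitted effect of over 65% in size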
Target sequence (P07550 whole entry, looked up): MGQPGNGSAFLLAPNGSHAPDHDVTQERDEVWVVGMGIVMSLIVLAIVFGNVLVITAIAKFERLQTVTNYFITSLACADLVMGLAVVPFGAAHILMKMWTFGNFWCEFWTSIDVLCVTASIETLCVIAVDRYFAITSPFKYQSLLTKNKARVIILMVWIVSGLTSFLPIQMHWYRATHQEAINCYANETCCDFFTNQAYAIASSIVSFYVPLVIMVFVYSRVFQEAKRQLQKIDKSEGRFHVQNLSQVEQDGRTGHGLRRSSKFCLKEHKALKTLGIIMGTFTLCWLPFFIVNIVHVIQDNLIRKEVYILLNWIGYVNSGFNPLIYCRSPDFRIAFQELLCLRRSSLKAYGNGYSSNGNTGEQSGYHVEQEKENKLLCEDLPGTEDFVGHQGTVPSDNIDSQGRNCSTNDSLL
BRCA1 expr act: qHTS Assay to Identify Small Molecule Activators of BRCA1 Expression | 380,000 compounds, 1.1% hits | MCF7-BRCA1-FFLuc reporter, luminescence, 48 h; response scale: scaled: vehicle 0%, 10 µM genistein 100% | AID 624202, 2012 | Potency, µM (series often up to 46.1 µM), without a hit: at the highest dose activation, hits mostly activators; note: nearly all actives have a fitted effect of over 80% in size
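MCF7 cells carrying a BRCA1-firefly luciferase reporter (2000 cells/well, phenol-red free MEM) were attached for 2 h at 37 °C, then given compounds for 48 h. Luminescence was read 15 min after luciferase reagent; activity normalized to genistein (10 microM) and DMSO.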
Mito fusion yeast: qHTS Assay for Small Molecule Inhibitors of Mitochondrial Division or Activators of Mitochondrial Fusion. S. cerevisiae fusion-defective mutant growth rescue, CellTiterGlo 48 h. Potency, µM (titrated, usually from 46.1 µM), for inactives: top-dose growth rescue (activation), actives largely listed as activators. 320,000 compounds, 0.23% hits. AID 485298, 2010; note: % of control where 0% means no effect; nearly all actives have a fitted effect of over 45% in size
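Growth-rescue viability read-out: after 48 h at the non-permissive 37C in glycerol/ethanol YPEG, yeast mitochondrial fusion mutants are measured by CellTiterGlo luminescence; compounds (23 nl pinned per well) restoring growth score as division inhibitors or fusion activators.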
Starred values were filed as active, the others as inactive; ? = inconclusive; · = not tested or not shown; [ ] = another dose, or the depositor's remark. Compounds with a hit are over-represented: about 1.2% of the library has one in this group of screens. Unless noted, calls come from the whole dose curve; as a rule, active = well fitted curve in the direction sought with a large enough effect; inconclusive = small, poorly fitted or top-dose-only effect, or another doubt; inactive = no such curve, though single readings can be large; an effect the other way counts as inactive or inconclusive. Potency is the fitted concentration of half-maximal effect.

SMILES | ERG-DNA inh | B2AR arrestin | BRCA1 expr act | Mito fusion yeast
CCOc1ccc2c(c1)c(N=Nc1cccc(C(=O)O)c1)c(O)n2C | 2% | 0% | 10µM* | 16%
COc1ccc(CNC(=O)Nc2cccc(Cl)c2)cc1 | 24% | -2% | 7.1µM* | -1%
CCCCCOc1ccc(NC(=O)Cc2csc(C)n2)cc1 | 0% | · | · | ·
Cc1cccc(C)c1NC(=O)CSc1nnc(Cc2ccccc2)o1 | -1% | 0% | 6% | 0%
Cc1ccc(S(=O)(=O)N2CCN(c3nc(-c4cccs4)nc4ccccc34)CC2)c(C)c1 | · | · | -2% | ·
O=C(Nc1ccc2nccnc2c1)c1cnccn1 | 2% | 0% | 11µM* | 1%
O=C(O)c1ccccc1Nc1ccc([N+](=O)[O-])cc1 | -6% | 0% | 13µM* | 3%
CCN(CC)C(=O)c1sc2nc(-c3ccc(OC)cc3)cn2c1C | -1% | -1% | 2.8µM* | 0%
CC(/C=C/c1ccccc1F)=N\NC(=O)c1ccccc1 | 3% | 0% | 3.2µM* | -1%
CCOC(=O)N/N=C/c1ccc(Oc2ccccc2)cc1 | 7% | 0% | ? | -3%
CCc1ccc(OCCCCn2c(CCNC(=O)C3CCCCC3)nc3ccccc32)cc1 | · | · | 9% | ·
CCOc1ccccc1CNCc1c(C(=O)O)c(C)n(Cc2ccc(Cl)cc2)c1C | -3% | · | · | ·
O=c1c(Cl)c(N/N=C/c2ccc(Cl)cc2)cnn1-c1ccccc1 | -14% | -1% | -44% | 8.9µM*
O=[N+]([O-])c1ccc(O/N=[N+](\[O-])N2CCN(c3ccccc3)CC2)c([N+](=O)[O-])c1 | · | · | -51% | ·
COc1ccc(-c2nc3scc(CCNC(=O)c4cc(OC)cc(OC)c4)n3n2)cc1 | 1% | · | · | ·
COc1ccc(-c2csc(C(O)c3ccccc3)n2)cn1 (stereo not drawn) | · | · | 11µM* | ·
Fc1ccccc1COc1ccc(C(=S)N2CCCC2)cc1 | -4% | 0% | 11µM* | -13%
O=C(N[C@@H](Cc1ccccc1)C(=O)NC1CCCCC1)c1ccco1 | 1% | 0% | 14% | 0%
O=C(CSc1ccccn1)Nc1ccc2ccccc2c1 | · | -1% | · | -3%
CCOc1ccc(NC(=O)CN(c2ccc(OC)cc2)S(C)(=O)=O)cc1 | -1% | -1% | 11µM* | 1%
O=C(c1cnc(N2CCCCC2)c2ccccc12)N1CCN(c2ccc(Cl)cc2)CC1 | -11% | · | · | ·
O=C(NCCc1ccccc1)c1ccc2c(c1)OCCO2 | -17% | 0% | ? | 0%
COc1ccc(N(Cc2cccs2)C(=O)COc2ccc(C(C)C)cc2)cc1 | 0% | · | · | ·
COc1ccc(N2Cc3cccc(C(=O)Nc4ccc(Cl)cc4)c3C2=O)cc1 | 0% | · | -22% | ·
Cc1cc(/C=N/NC(=O)c2ccoc2C)cc(C)c1O | · | · | 7.9µM* | ·
SMILES | ERG-DNA inh | B2AR arrestin | BRCA1 expr act | Mito fusion yeast
O=C(NCC1CCCCC1)c1ccc(F)cc1Cl | -6% | -1% | 5.6µM* | -3%
N#Cc1ccccc1NC(=O)c1ccc2c(Cl)c3c(nc2c1)CCCC3 | -8% | 0% | 6.3µM* | 12%
CCC(=O)N1N=C(c2cccs2)CC1c1ccc(OC)cc1 (stereo not drawn) | 0% | -1% | 21% | 3%
CCCC1CCC(c2ccc(OCC)cc2)=CC1=O (stereo not drawn) | 22% | -1% | 8.9µM* | -5%
Cc1occc1C(=O)N/N=C/c1ccc(-c2ccccc2)cc1 | 14% | 0% | ? | -28%
O=S(=O)(c1cccs1)N1CCCc2cccc(O)c21 | -4% | 0% | 13µM* | 4%
CC(=O)Nc1ccc(C(=O)OCc2ccc(F)cc2Cl)cc1 | -7% | -1% | 6% | 13µM*
COc1ccc(Cl)cc1N(C)c1nc(N2CCN(S(=O)(=O)c3ccc(C)cc3)CC2)c2ccccc2n1 | · | · | 8% | ·
C=CCN1CCc2c(cc(O)c(O)c2Br)[C@@H](c2ccccc2)C1 | 1% | · | -1% | 16µM*
Cc1nc2cc3ccccc3cc2c(=O)[nH]1 | 7% | 0% | 11µM* | -9%[1.84 µM]
N#Cc1c(-c2cccs2)nc(SCc2ccc(Cl)cc2)[nH]c1=O | 0% | 6% | -8% | -5%
CCc1ccc(-c2cnc3ccccc3n2)cc1NC(=O)CNC(=O)c1ccccc1 | 0% | 0% | 7.9µM* | -7%
Cn1c(C(=O)NCc2cccs2)cc2oc3ccccc3c21 | 1% | 0% | 13µM* | 1%
COc1cccc(NC(=O)CCNC(=O)c2ccccc2Cl)c1 | -14% | 0% | 16% | 5%
Cc1cc(N/N=C/c2ccccc2)nc(N)n1 | 3% | 0% | 13µM* | -4%
O=C(CSCc1cccc(Br)c1)N=Nc1c(O)[nH]c2ccccc12 | 1% | -1% | 1% | -1%
C=CCn1c2ccccc2c(=O)c2cc(C#CC[C@@H](C)O)ccc21 | -6% | 0% | 3.5µM* | 17%
Cc1ccc(Nc2cc(-n3cccn3)ncn2)c(C)c1 | · | 1% | 3.2µM* | 1%
CCOC(=O)c1cnc(-c2ccccc2)nc1N(C)C | 6% | 0% | -49% | 4%
CN(Cc1ccco1)c1ncnc2ccc(-c3ccc4c(c3)OCCO4)cc12 | · | 0% | · | 8%
Cc1cc(C)c(S(=O)(=O)Nc2ccc(-c3ccc(N4CCCCC4)nn3)cc2)c(C)c1 | 3% | · | · | ·
CCc1ccc(S(=O)(=O)c2nnn3c2nc(NC2CCCC2)c2sccc23)cc1 | -2% | · | · | ·
CC(=O)c1ccc(NC(=S)NCCc2ccccn2)cc1 | -5% | -2% | 10µM* | -1%
O=c1[nH]cnc2cc(-c3ccccc3)sc12 | -15% | 0% | 2.8µM* | 12%
Nc1c(C(=O)N2CCCC2)sc2nc3c(cc12)CCCCCC3 | -6% | 0% | 4.5µM* | -3%
SMILES | ERG-DNA inh | B2AR arrestin | BRCA1 expr act | Mito fusion yeast
c1ccc(Cc2nc(-c3ccccn3)no2)cc1 | 9% | -1% | 5µM* | -2%
N#Cc1c(N2C(=O)Nc3ccccc3N2O)sc2c1CCCCCC2 | 10% | 0% | 12% | -6%
O=C(NC1CCCC1)C1CC(c2ccc(F)cc2)=NO1 (stereo not drawn) | -3% | 0% | 10µM* | -3%
O=C(Nc1ccc(F)cc1)C1CC2CCC1C2 (stereo not drawn) | 6% | 1% | -6% | 5%
COc1ccc(/C=N/Nc2ncc(Br)cn2)c(OC)c1 | -3% | -1% | 10µM* | -3%
Cn1c(SCc2ccc(F)cc2)nnc1-c1cnccn1 | 0% | 0% | 11µM* | -3%
